Data on 36 molecules can be found in ChEMBL document CHEMBL1157539, “Thousands of chemical starting points for antimalarial lead identification” (Nature, 2010).

Molecules are shown by their SMILES.

This assay deals with HepG2. Briefly: GSK_TCMDC: Percent inhibition of human HepG2 cell line. Test compounds present at 10uM. It is filed as functional.
In general, Inhibition refers to the share of the control response that was lost under treatment. A high value points to strong suppression. Molecule `Br.CCC1N=C(N)N=C(N)N1OCCCOc1c(Cl)cc(Cl)cc1Cl` (stereo unspecified) registered an Inhibition of 67%.

On to `Cc1cc(-c2ccc3c(c2)CCN(CCC2CCC(NC(=O)/C=C/c4ccccc4F)CC2)CC3)on1.Cl` (stereo unspecified), for which the Inhibition is 26%.

In turn, `CN1CCN(Cc2ccc(-c3ccc4c(Nc5ccc(Oc6ccccc6)cc5)ccnc4c3)o2)CC1` returned an Inhibition of 23%.

The molecule `CC(C)N(Cc1cnc2nc(N)nc(N)c2n1)c1ccc(Cl)c(Cl)c1` had an Inhibition of 63%.

In the case of `O=C(CCc1cccnc1)Nc1cccc(-c2ccc(-c3nc4cc(C(F)(F)F)ccc4[nH]3)cc2)c1`, the Inhibition stood at 38%.

The molecule `Cl.N#CC1(CCCNCCc2ccc(O)cc2)CCCc2c(O)cccc21` (stereo unspecified) yielded an Inhibition of 0%.

In turn, `N#Cc1ccc(-c2ccc(C(=O)NCCCCN3CCC(c4cc(Br)c5c(c4OCC(N)=O)CCCC5)CC3)cc2)cc1` displayed an Inhibition of 23%.

With `COc1cc(CN2CCC(NC(=O)[C@H](Cc3ccccc3)NC(=O)Nc3ccc(Oc4ccccc4)cc3)C2)ccc1O` (stereo partly specified), the Inhibition amounted to 10%.

`CS(=O)(=O)c1ccc(CNCc2ccc(-c3cccc(-c4nc5cc(F)ccc5[nH]4)c3)cc2)cc1.O=C(O)C(F)(F)F` returned an Inhibition of 33%.

`CCNC(=O)Nc1ccc(N(C)c2ccnc(NC3CC3)n2)cc1`: the Inhibition was 21%.

As for `Cc1ccc2c(c1)c(-c1ccccc1)c(-c1ccccc1)n2CC(O)CN1CCN(CC=Cc2ccccc2)CC1` (stereo unspecified), the Inhibition is recorded as 0%.

In turn, `COC(=O)c1cccc(CNCc2cccc(-c3cccc(-c4nc5cccc(C)c5[nH]4)c3)c2)c1.O=C(O)C(F)(F)F` had an Inhibition of 0%.

`CCN(CC)/C(=N\CCCCCC/N=C(\NC(=N)c1ccc(Cl)cc1)N(CC)CC)NC(=N)c1ccc(Cl)cc1` displayed an Inhibition of 1%.

`CCN(CC)CCN(Cc1ccc(-c2ccc(C(F)(F)F)cc2)cc1)C(=O)CN1C(CCc2cccc(F)c2F)=NS(=O)(=O)c2ccccc21` showed an Inhibition of 36%.

The molecule `CC(C)(C)CNCC(C)(C)c1nc(-c2ccc(Cl)c(O)c2)c(-c2ccncc2)[nH]1.Cl` had an Inhibition of 42%.

As to `Cc1cc(NC(=O)NCCN2CCC(NS(=O)(=O)c3ccccc3F)CC2)c2ccccc2n1`, the Inhibition stood at 0%.

The molecule `CCCCCN1CCCC(NS(=O)(=O)c2ccc(C(=O)Nc3cccc(C(F)(F)F)c3)cc2)C1.O=C(O)C(F)(F)F` (stereo unspecified) returned an Inhibition of 30%.

`O=C1OC2(CCN(C(=O)c3ccc(-n4cnnn4)cc3)CC2)CN1Cc1ccc(Cl)c(Cl)c1` came in with an Inhibition of 11%.

In the case of `c1ccc(COc2ccc(COc3ccc(Cn4ccnc4)cc3)cc2)cc1`, the Inhibition was 9%.

`C=CCOC(=O)N1CCC(CNCc2cccc(-c3cccc(-c4nc5cccc(C)c5[nH]4)c3)c2)C1.O=C(O)C(F)(F)F` (stereo unspecified): the Inhibition came out at 22%.

On to `Br.CCCN(CCCCCCN(CCC)CCc1ccc(O)c(O)c1)CCc1ccc(O)cc1`, for which the Inhibition is 0%.

As for `CC(C)NCc1ccc(-c2ccc(NC(=O)c3cccc(Cl)c3)cc2)cc1.O=C(O)C(F)(F)F`, the Inhibition came out at 36%.

`Cc1[nH]c2ccc(-c3ccc(N(C)C)cc3)cc2c(=O)c1Cl`: the Inhibition is 0%.

Consider `Cc1cc(NCC2CCN(CC3CCCCC3)C2)nc(Nc2ccc(Br)cc2)n1` (stereo unspecified), for which the Inhibition was 0%.

In the case of `Fc1ccc2[nH]c(-c3cccc(-c4ccc(CN5CCN(c6cnccn6)CC5)cc4)c3)nc2c1.O=C(O)C(F)(F)F`, the Inhibition was determined as 19%.

The molecule `Cc1cc(NCCc2ccccc2)nc(NC(=N)Nc2ccccc2Cl)n1` came in with an Inhibition of 20%.

In turn, `Cc1cc(NCCC(=O)NCCOc2ccccc2)nc(NCCc2ccc(F)cc2)n1.O=C(O)C(F)(F)F` gave an Inhibition of 14%.

Molecule `O=C(Nc1cccc(CN2CCN(C(=O)c3cccc(Cl)c3)CC2)c1)c1ccco1.O=C(O)C(F)(F)F` registered an Inhibition of 7%.

For the molecule `O=C(Nc1ccc(Cl)c(C(F)(F)F)c1)c1ccc(C(=O)Nc2ccc(Cl)c(C(F)(F)F)c2)cc1`, the Inhibition was found to be 9%.

Turning to `Cl.Clc1ccc(CCNCCCCCCNCCc2ccc3c(c2)OCO3)cc1`, the Inhibition came to 23%.

As to `CCCNC(=O)C1Cc2cc(OC)c(OC)cc2C2(N1)C(=O)N(Cc1cccc(OC)c1)c1ccccc12` (stereo unspecified), the Inhibition was found to be 11%.

`Cc1ccc(NC(=O)NC2CCN(CCCCCNC(=O)/C=C/c3ccc(Cl)c(Cl)c3)CC2)cc1C` showed an Inhibition of 36%.

On to `Fc1ccc(Nc2ccnc3cc(-c4cccc(CNCCN5CCOCC5)c4)ccc23)c(Cl)c1`, for which the Inhibition came to 26%.

`Cc1csc(-c2nonc2NC(=O)COc2ccccc2C(C)C)n1` gave an Inhibition of 14%.

Consider `O=C(Nc1ccc(-c2ccccc2)cc1)Nc1cccc(Cn2cnc(N3CCCNCC3)cc2=O)c1.O=C(O)C(F)(F)F`, for which the Inhibition is 8%.

In turn, `O=C(Nc1ccc(-c2cccc(-c3nc4ccccc4[nH]3)c2)cc1)c1cnn2cccnc12` yielded an Inhibition of 64%.
